In PubChem BioAssay (NCATS):
Values joined by “and” are separate entries in the source; they are usually repeats but may differ in a detail not shown here. Identical values can stand only once. Inconclusive results are not listed. Some compounds were tested as several samples or in several runs, with calls that do not always agree. Active and inactive are the calls of the source. Unless noted, calls come from the whole dose curve; as a rule, active = well fitted curve in the direction sought with a large enough effect; inconclusive = small, poorly fitted or top-dose-only effect, or another doubt; inactive = no such curve, though single readings can be large; an effect the other way counts as inactive or inconclusive.

Experiments:
[1] = biological target: Cytochrome P450 1A2 (Homo sapiens) (UniProt P05177); experiment: p450-cyp1a2 (AID 410; calls by dose curve; note: potency is the fitted concentration of half-maximal effect); conditions: recombinant CYP1A2, luciferin-ME demethylation, luminescence; series mostly up to 57 µM
Method in brief: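 Luminescent readout of luciferin formed from Luciferin-ME by human CYP1A2; data normalized against complete inhibition by 57 uM furafylline. Enzyme 20nM, substrate 100uM at Km, 100mM KPO4 buffer, 60 min reaction at room temperature.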

[2] = Stat Signaling Pathway (AID 446; active = well fitted curve in either direction with a large enough effect, not every such curve was filed as active;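 note: ME-180 cervical cancer cells given 40 pM IL-6 alongside compound; SIE-controlled beta-lactamase reporter measured as 460/530 nm FRET emission ratio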); conditions: ME-180 SIE beta-lactamase reporter, IL-6 stimulated, 5 h; series mostly up to 38 µM
Method in brief: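 ME-180 cells carrying a SIE-driven beta-lactamase reporter are stimulated with 40 pM IL-6 for 5 h at 37C in the presence of compound. The 460/530 nm FRET substrate ratio is read after 2.5 h at RT. Data are normalised to 300 pM IL-6 and to 125 nM JAK inhibitor controls.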

[3] = biological target: Glucocorticoid receptor (Homo sapiens) (UniProt P04150); experiment: GR-GFP Redistribution (AID 450;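 active = compounds whose dose series gives a full or clear partial fitted curve of increased nuclear translocation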; note: potency is the fitted concentration of half-maximal effect); conditions: U2OS GR-GFP nuclear translocation, laser cytometry, 2 h
[4] = biological target: Glucocorticoid receptor (Homo sapiens) (UniProt P04150); experiment: GR-EFC Redistribution (AID 451; calls by dose curve; note: potency is the fitted concentration of half-maximal effect); conditions: CHO-K1 GR-EFC translocation, beta-gal luminescence, 2 h
Method in brief: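 CHO-K1 cells stably expressing nuclear-localized β-gal enzyme acceptor and GR fused C-terminally to the enzyme donor fragment; ligand-driven nuclear translocation restores β-gal by complementation. Compounds titrated up to 46 uM final, 2 h at 37 °C; luminescence read.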

[5] = biological target: Mitogen-activated protein kinase 10 (Mus musculus) (UniProt Q61831); experiment: JNK3 AlphaScreen Assay (AID 530; active = well fitted curve in either direction with a large enough effect, not every such curve was filed as active;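 note: kinase came from lysate of stimulated human HepG2 cells; signal reports phosphorylation of biotinylated GST-cJun 1-79 at Ser73 with 10 µM ATP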); conditions: JNK3 lysate, c-Jun phosphorylation; series mostly up to 57.1 µM
Method in brief: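 Inhibitors reduce antibody binding to phosphorylated biotin-cJun, lowering AlphaScreen luminescence. Lysates from HepG2 cells pre-activated by IL-1beta plus TNF-alpha supplied JNK3; compounds were titrated.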

[6] = biological target: 3',5'-cyclic-AMP phosphodiesterase 4B (Homo sapiens) (UniProt Q07343); experiment: qHTS Assay for Inhibitors of PDE-IV (AID 607; active = well fitted activation curve with a large enough effect in the main read-out, with a control signal flat, not every such curve was filed as active); conditions: HEK293 ACTOne CNG channel cells, membrane potential fluorescence; series mostly up to 22.9 µM
Method in brief: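 HEK293 ACTOne cells with CNG channel (1000/well), endogenous PDE4; membrane potential dye, compounds up to 22.9 uM final. Fluorescence Ex 535/Em 590; RO 20-1724 (100 uM final) as reference.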

[7] = biological target: Guanine nucleotide-binding protein G(i) subunit alpha-1 (Homo sapiens) (UniProt P63096); experiment: qHTS Assay for Inhibitors of RGS12 GoLoco Motif Activity (Green Fluorophore) (AID 879); conditions: Galphai1/FITC-RGS12 GoLoco peptide, fluorescence polarization; series mostly up to 57.1 µM;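 note: negative values mean loss of peptide binding seen as reduced polarization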
Method in brief: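 Fluorescence polarization assay: 50 nM Gαi1 with 10 nM FITC-labeled RGS12 GoLoco peptide in 10 mM Tris pH 7.5, 150 mM NaCl, 0.1 mM GDP, 0.05% NP40, 10 min at room temperature with compound.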

[8] = biological target: Cytochrome P450 2D6 (Homo sapiens) (UniProt P10635); experiment: qHTS Assay for Inhibitors and Substrates of Cytochrome P450 2D6 (AID 891); conditions: recombinant CYP2D6, luciferin-ME EGE luminescence; series mostly up to 57.1 µM; note: potency is the fitted concentration of half-maximal effect; nearly all actives have a fitted effect of over 60% in size
Method in brief: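 Human CYP2D6 (5 nM) with 30 uM Luciferin-ME EGE (at Km) in 100 mM KPO4, compound preincubated 10 min, then NADPH regeneration system for 60 min at room temperature. Luciferin read by luminescence; normalized to 1.43 uM quinidine.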

[9] = qHTS Assay for Identification of Small Molecule Antagonists for NFkB Signaling Pathway (AID 895; active = well fitted inhibition curve with a large enough effect in the signal ratio, with a control signal flat, not every such curve was filed as active; the % refers to the signal ratio); conditions: NFkB beta-lactamase reporter cells, FRET ratio 460/530; series mostly up to 38.3 µM
Method in brief: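 NFkB-bla ME-180 cervical carcinoma cells with beta-lactamase reporter under NFkB response element; compounds added, then TNF alpha at 10 pM final (EC50), 5 h at 37 C. LiveBLAzer substrate 2 h, room temperature; emission 460/530 nm at 405 nm excitation.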

[10] = qHTS Assay for Identification of Small Molecule Agonists for Thrombopoietin (TPO) Signaling Pathway (AID 917); conditions: TPO signaling pathway reporter cells, agonist qHTS; series mostly up to 38.5 µM
Method in brief: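 We measured Glycoprotein IIb promoter–luciferase output in IL-3-starved Ba/F3 murine cells expressing the human TPO receptor after 24 hrs at 37 C with compounds and 26 pM TPO.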

[11] = biological target: Muscarinic acetylcholine receptor M1 (Rattus norvegicus) (UniProt P08482); experiment: qHTS Assay for Antagonists of Acetylcholine Muscarinic M1 Receptor: Kinetic Measurement of Intracellular Calcium Response (AID 943); conditions: M1-expressing cells, kinetic intracellular calcium fluorescence; series mostly up to 35.3 µM; note: potency is the fitted concentration of half-maximal effect; nearly all actives have a fitted effect of over 75% in size
Method in brief: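 Rat M1-CHO cells, 2000/well, overnight → Fluo-4 no-wash dye with probenecid, 1 h 37C → compound 10 min, room temp → basal read 6 s → carbachol EC80 (100 nM) → 4 min kinetic read; peak/basal.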

[12] = biological target: Muscarinic acetylcholine receptor M1 (Rattus norvegicus) (UniProt P08482); experiment: qHTS Assay for Antagonists of Acetylcholine Muscarinic M1 Receptor: Measurement of IP-One Response (AID 944); conditions: CHO-M1 cells, IP-One HTRF, antagonist mode; series mostly up to 46.1 µM; note: potency is the fitted concentration of half-maximal effect; nearly all actives have a fitted effect of over 75% in size
Method in brief: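 M1-CHO (rat), 2000 cells/well, overnight recovery; cpd 10 min; carbachol EC80 (200 nM), 30 min, HEPES buffer + 50 mM LiCl pH 7.4; IP-One HTRF, Ex 337, Em 620/665 nm.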

[13] = biological target: Pyruvate kinase (Leishmania mexicana) (UniProt Q27686); experiment: qHTS Validation Assay for Inhibitors of Leishmania Mexicana Pyruvate Kinase (AID 945); conditions: purified L. mexicana pyruvate kinase, enzyme activity, E451W mutant enzyme; series mostly up to 57.5 µM
Method in brief: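 Read-out: luminescence from PKLight stop/detection reagent, data normalized to DMSO. Reaction: 0.2 nM E451W LmPYK, 0.5 mM PEP, 0.1 mM ADP, pH 7.2, 1 h room temperature.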

[14] = biological target: Alpha-galactosidase (Coffea arabica) (UniProt Q42656); experiment: Counterscreen for Glucocerebrosidase Inhibitors: qHTS Assay for Coffee Bean alpha-Galactosidase at pH 4.5 (AID 957); conditions: purified coffee bean alpha-galactosidase, fluorogenic substrate; series mostly up to 76.9 µM
Method in brief: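 Coffee bean alpha-galactosidase 2 nM, substrate 4-MU-alpha-Gal 80 uM, pH 4.5 citrate/Tween-20, 20 min RT. Cpd titration 0.7 nM–77 uM. Stop pH 10, fluorescence 365/440 nm; Hill-equation AC50.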

[15] = biological target: Alpha-galactosidase A (Homo sapiens) (UniProt P06280); experiment: Counterscreen for Glucocerebrosidase Inhibitors: qHTS Assay for Human alpha-Galactosidase at pH 4.5 (AID 992); conditions: purified enzyme, fluorogenic substrate; series mostly up to 76.9 µM
Method in brief: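 Human enzyme (2 nM) with 80 uM 4-methylumbelliferyl alpha-D-galactopyranoside in 50 mM citric acid, 0.005% Tween-20, pH 4.5, 20 min at room temperature. Compounds 0.7 nM–77 uM; fluorescence Ex 365/Em 440 after pH 10 stop; AC50 from Hill fits.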

[16] = biological target: Alpha-galactosidase (Coffea arabica) (UniProt Q42656); experiment: Counterscreen for Glucocerebrosidase Inhibitors: qHTS Assay for Coffee Bean alpha-Galactosidase at pH 5.9 (AID 998); conditions: coffee bean alpha-galactosidase enzyme assay; series mostly up to 76.9 µM
Method in brief: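 Green coffee bean enzyme (2 nM final) was incubated with compounds (0.7 nM–77 uM) and 4-methylumbelliferyl alpha-D-galactopyranoside (80 uM) in citrate buffer pH 5.9, 20 min at room temperature. High-pH stop; fluorescence 365/440 nm; AC50 from Hill fits.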

[17] = biological target: Ubiquitin carboxyl-terminal hydrolase 1 (Homo sapiens) (UniProt O94782); experiment: Inhibitors of USP1/UAF1: Pilot qHTS (AID 504865); conditions: purified USP1/UAF1, Ub-rhodamine cleavage fluorescence; series mostly up to 114 µM;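 note: rhodamine fluorescence freed from ubiquitin-rhodamine substrate followed over time; top concentration of the series differs between compounds; nearly all actives have a fitted effect of over 35% in size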
Method in brief: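 Kinetic fluorescence assay: 1nM USP1/UAF1, 15 min compound preincubation, then 150nM Ub-Rho; 480/540 nm.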

[18] = biological target: DNA dC->dU-editing enzyme APOBEC-3G (Homo sapiens) (UniProt Q9HC16); experiment: qHTS for inhibitors of Vif-A3G interactions: Validation (AID 588379); conditions: Vif-A3G protein interaction assay; series mostly up to 46.1 µM
Method in brief: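 HeLa cells stably expressing Vif and A3G-eYFP, 700 cells/well, incubated overnight at 37 deg C, then exposed to compound overnight at 37 deg C. Inhibition of Vif-mediated degradation read as increased yellow fluorescence (Ex 488/Em 500-530) by laser-scanning cytometry.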

[19] = biological target: Luciferin 4-monooxygenase (Photinus pyralis) (UniProt P08659); experiment: Biochemical firefly luciferase enzyme assay for NPC (AID 624030);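 note: purified P. pyralis luciferase at 10 nM with luciferin and ATP substrate; nearly all actives have a fitted effect of over 70% in size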; conditions: purified P. pyralis luciferase, luminescence, 5 min; series mostly up to 58.6 µM
Method in brief: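 Counter-screen for direct inhibition of the luciferase enzyme by approved-drug library compounds, run at 10 nM enzyme in 50 mM Tris acetate (final). Luminescence was read within 5 min of enzyme-buffer addition and normalized to PTC124 versus DMSO (0%).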

[20] = biological target: Calcium and integrin-binding protein 1 (Homo sapiens) (UniProt Q99828); experiment: Confirmatory qHTS for Identification of Calcium Integrin Binding Protein 1 (CIB1) Competitor (AID 1508617); conditions: CIB1 binding competition assay, biochemical qHTS; note: potency is the fitted concentration of half-maximal effect; nearly all actives have a fitted effect of over 65% in size
Method in brief: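 FP competition: CIB1-GST (1 uM final) in 5 mM HEPES pH 7.4, 125 mM NaCl, 5 mM CaCl2, 0.01% Tween20 preincubated 15 min RT with compounds (up to 114 uM), then FITC-alphaIIb peptide (100 nM), 15 min RT; Ex 480/Em 540.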

Measured: Potency

Chain of Alpha-galactosidase (Coffea arabica) (Q42656 whole entry, looked up): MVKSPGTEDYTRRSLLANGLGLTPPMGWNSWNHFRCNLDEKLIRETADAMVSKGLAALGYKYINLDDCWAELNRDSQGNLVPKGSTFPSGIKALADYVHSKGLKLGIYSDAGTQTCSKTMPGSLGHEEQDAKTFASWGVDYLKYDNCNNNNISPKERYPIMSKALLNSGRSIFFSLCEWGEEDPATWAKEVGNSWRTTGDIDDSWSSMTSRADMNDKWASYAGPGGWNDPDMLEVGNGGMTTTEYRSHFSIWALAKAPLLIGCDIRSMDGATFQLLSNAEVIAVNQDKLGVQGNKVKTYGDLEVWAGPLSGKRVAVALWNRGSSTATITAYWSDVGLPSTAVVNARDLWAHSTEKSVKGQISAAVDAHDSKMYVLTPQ
Chain of Glucocorticoid receptor (Homo sapiens) (P04150 whole entry, looked up, the tested form may be a part): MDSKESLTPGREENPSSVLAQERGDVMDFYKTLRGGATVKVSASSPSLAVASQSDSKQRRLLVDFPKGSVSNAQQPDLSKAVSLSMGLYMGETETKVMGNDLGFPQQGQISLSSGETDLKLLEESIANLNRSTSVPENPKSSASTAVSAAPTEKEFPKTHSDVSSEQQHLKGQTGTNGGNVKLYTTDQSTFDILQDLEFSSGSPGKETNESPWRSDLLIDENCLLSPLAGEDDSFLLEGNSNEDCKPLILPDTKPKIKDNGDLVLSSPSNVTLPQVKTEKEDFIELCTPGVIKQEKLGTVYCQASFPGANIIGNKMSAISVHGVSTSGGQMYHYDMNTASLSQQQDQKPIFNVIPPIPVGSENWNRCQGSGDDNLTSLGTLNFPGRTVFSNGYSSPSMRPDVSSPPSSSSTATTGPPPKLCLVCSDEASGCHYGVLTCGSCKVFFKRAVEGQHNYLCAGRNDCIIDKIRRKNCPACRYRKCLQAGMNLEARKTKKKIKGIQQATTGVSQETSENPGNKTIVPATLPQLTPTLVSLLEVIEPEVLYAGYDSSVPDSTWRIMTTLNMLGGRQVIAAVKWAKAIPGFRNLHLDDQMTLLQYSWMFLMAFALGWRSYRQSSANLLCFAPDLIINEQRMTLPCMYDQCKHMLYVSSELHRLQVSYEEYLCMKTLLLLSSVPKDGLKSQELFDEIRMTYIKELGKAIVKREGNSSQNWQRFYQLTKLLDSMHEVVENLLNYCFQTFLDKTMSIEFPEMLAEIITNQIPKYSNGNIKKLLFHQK
Chain of Muscarinic acetylcholine receptor M1 (Rattus norvegicus) (P08482 whole entry, looked up): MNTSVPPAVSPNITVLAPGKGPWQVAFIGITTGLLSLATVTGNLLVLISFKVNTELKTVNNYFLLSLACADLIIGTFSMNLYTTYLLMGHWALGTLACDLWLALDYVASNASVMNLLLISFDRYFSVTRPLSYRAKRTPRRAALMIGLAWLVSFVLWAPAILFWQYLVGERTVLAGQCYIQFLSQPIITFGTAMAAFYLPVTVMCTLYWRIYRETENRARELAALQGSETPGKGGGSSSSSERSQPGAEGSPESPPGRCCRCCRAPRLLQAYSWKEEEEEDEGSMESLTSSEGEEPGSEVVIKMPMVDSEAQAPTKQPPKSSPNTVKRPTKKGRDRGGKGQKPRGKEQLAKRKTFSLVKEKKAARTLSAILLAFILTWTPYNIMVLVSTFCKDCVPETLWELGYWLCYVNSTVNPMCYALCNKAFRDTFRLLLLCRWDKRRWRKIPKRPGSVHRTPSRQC
Chain of Cytochrome P450 1A2 (Homo sapiens) (P05177 whole entry, looked up): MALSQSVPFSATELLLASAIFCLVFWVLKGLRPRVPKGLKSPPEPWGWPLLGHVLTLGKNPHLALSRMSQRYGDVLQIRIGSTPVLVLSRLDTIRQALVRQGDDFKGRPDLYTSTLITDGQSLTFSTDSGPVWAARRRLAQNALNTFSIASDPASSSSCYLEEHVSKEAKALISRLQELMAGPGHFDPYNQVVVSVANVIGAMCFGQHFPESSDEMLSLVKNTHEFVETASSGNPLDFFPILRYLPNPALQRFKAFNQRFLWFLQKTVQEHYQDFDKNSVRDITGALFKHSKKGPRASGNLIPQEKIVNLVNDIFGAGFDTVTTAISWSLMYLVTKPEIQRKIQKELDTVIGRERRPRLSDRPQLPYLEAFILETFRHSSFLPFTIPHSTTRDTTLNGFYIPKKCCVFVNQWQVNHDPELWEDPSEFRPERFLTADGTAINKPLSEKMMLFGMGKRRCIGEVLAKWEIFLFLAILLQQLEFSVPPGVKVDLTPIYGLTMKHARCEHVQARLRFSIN
Chain of 3',5'-cyclic-AMP phosphodiesterase 4B (Homo sapiens) (Q07343 whole entry, looked up): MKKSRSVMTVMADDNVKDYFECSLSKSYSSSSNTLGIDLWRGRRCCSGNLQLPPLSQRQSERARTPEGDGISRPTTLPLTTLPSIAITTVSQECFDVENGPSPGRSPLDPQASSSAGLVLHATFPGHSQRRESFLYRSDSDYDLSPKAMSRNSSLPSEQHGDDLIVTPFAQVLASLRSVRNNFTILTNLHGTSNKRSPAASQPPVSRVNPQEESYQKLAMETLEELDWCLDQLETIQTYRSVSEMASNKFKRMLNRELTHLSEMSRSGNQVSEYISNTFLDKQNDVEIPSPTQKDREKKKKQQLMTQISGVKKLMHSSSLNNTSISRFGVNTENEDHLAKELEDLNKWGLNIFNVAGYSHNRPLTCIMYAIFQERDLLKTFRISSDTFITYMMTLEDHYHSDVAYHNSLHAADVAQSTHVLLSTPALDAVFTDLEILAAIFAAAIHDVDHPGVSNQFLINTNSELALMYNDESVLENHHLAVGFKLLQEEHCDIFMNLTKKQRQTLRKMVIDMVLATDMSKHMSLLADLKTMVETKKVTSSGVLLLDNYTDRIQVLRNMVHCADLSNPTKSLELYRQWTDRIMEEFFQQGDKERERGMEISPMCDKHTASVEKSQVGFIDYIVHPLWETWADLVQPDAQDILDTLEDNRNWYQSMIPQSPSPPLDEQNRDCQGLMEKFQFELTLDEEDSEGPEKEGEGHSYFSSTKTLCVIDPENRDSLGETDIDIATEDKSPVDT
Chain of Alpha-galactosidase A (Homo sapiens) (P06280 whole entry, looked up): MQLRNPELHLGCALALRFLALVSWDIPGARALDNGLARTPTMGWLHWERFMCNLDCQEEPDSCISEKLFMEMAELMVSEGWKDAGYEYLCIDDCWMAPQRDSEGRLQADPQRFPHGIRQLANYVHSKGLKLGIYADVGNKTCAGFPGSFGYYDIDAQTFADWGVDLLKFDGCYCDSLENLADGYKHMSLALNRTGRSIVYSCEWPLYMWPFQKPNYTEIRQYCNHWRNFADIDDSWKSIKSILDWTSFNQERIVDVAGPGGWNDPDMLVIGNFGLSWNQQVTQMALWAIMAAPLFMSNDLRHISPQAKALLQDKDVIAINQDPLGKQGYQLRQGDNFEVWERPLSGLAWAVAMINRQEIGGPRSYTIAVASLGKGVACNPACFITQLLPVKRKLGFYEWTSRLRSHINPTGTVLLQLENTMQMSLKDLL
Chain of Cytochrome P450 2D6 (Homo sapiens) (P10635 whole entry, looked up): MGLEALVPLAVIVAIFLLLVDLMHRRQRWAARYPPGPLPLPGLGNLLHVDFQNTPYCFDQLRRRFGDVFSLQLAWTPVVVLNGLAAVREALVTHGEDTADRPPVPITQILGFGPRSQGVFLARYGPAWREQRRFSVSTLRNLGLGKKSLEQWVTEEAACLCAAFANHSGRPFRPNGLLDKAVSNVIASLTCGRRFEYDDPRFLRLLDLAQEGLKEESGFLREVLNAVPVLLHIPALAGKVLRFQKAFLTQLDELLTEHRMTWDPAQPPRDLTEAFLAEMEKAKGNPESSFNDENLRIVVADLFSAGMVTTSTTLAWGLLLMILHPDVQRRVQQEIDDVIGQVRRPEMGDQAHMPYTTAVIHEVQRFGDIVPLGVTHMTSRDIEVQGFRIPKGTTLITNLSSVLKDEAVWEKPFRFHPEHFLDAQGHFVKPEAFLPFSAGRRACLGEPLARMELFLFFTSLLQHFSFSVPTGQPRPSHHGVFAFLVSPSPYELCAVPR
Chain of Guanine nucleotide-binding protein G(i) subunit alpha-1 (Homo sapiens) (P63096 whole entry, looked up): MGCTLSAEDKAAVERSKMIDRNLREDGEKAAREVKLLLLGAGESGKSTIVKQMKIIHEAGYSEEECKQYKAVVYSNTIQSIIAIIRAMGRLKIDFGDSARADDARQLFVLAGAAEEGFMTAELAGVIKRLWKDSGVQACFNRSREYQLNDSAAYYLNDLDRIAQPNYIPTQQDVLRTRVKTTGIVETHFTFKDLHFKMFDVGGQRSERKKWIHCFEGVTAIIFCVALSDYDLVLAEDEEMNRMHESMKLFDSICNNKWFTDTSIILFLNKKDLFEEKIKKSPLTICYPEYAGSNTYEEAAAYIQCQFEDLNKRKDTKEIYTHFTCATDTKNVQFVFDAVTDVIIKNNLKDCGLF
Chain of Pyruvate kinase (Leishmania mexicana) (Q27686 2-499 E452W): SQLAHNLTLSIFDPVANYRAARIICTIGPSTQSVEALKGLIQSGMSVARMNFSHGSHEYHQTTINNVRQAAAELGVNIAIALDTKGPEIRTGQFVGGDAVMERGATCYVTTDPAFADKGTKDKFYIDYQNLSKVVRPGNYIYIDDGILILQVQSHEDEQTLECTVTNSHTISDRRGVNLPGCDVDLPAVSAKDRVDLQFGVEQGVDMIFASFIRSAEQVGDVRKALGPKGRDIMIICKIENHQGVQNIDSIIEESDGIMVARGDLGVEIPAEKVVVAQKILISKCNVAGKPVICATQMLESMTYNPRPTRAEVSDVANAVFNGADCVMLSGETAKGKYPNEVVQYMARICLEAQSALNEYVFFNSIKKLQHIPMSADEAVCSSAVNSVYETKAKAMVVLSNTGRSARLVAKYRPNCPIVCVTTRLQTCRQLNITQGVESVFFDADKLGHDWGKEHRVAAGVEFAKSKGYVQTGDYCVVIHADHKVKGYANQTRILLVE
Chain of Calcium and integrin-binding protein 1 (Homo sapiens) (Q99828 whole entry, looked up): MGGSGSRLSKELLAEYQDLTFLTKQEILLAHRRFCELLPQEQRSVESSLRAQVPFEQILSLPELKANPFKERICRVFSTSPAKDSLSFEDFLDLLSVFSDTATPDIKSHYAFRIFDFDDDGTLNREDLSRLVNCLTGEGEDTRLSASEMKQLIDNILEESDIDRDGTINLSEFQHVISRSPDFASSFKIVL

C=CCN1CCC2(C)c3cc(O)ccc3C[C@H]1[C@H]2C
active: [8] 7.94 µM and 631 nM | [11] 14.1 µM | [12] 17.8 µM and 15.8 µM
inactive: [2] | [3] > 46 µM | [4] > 46 µM | [5] | [6] | [7] | [9] | [10] | [13] | [14] | [15] | [16] | [17] | [18]
inactive and 31.6 µM (active): [1]

O=C(CC1NCCC[C@H]1O)Cn1cnc2cc(Br)c(Cl)cc2c1=O (stereo not given in full)
inactive: [19]

C=C1[C@@H](C)[C@H]2[C@H](Cc3ccccc3)NC(=O)[C@]23OC(=O)/C=C/C(=O)CCC[C@@H](C)C/C=C/[C@H]3[C@@H]1O
active: [20] 10 µM
